The text below walks through data of PubChem BioAssay (NCATS).

SMILES strings stand for the structures. Records with an inconclusive call do not appear. A number with no mark means an inactive call. Active and inactive are the calls of the source. Calls follow the shape of the dose curve; as a rule, active = well fitted curve in the direction sought with a large enough effect; inconclusive = small, poorly fitted or top-dose-only effect, or another doubt; inactive = no such curve, though single readings can be large; an effect the other way counts as inactive or inconclusive.

Test [1] in a line: Quantitative highthroughput screen to assess conditional lethalithy of NOMO1 cells grown in RPMI1640 with untreated serum (RPMI+s) (AID 1963876). Also: nearly all actives have a fitted effect of over 35% in size. Also: potency is read from the fitted curve at half-maximal effect.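 As to viability: 100% = DMSO wells and 0% = empty wells without cells.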 In outline: (§1)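 Each medium arm—HPLM with 10% dialyzed FBS, or RPMI1640 with 5 mM glucose and 10% untreated or dialyzed FBS—was screened against an 11-point, 3-fold compound titration for 48 h at 37 °C, with CellTiter-Glo luminescence as endpoint.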

Test [2] can be described thus: Quantitative highthroughput screen to assess conditional lethalithy of NOMO1 cells grown in RPMI1640 with dialyzed fetal bovine serum (RPMI+ds) (AID 1963877). Also: nearly all actives have a fitted effect of over 30% in size. Also: potency is read from the fitted curve at half-maximal effect.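 As to viability: series mostly up to about 46 µM; 100% = DMSO control wells and 0% = empty wells.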 In outline:
as §1

A short description of test [3]: Quantitative highthroughput screen to assess conditional lethalithy of NOMO1 cells grown in Human Plasma-Like Medium with dialyzed fetal bovine serum (HPLM+ds) (AID 1963878). Also: nearly all actives have a fitted effect of over 35% in size. Also: potency is read from the fitted curve at half-maximal effect.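 As to viability: 100% = DMSO wells and 0% = empty wells on each plate.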 In outline:
as §1

The nature of test [4]: Quantitative highthroughput screen to assess conditional lethalithy of P12 Ichikawa cells grown in RPMI1640 with dialyzed fetal bovine serum (RPMI+ds) (AID 1963880). Also: nearly all actives have a fitted effect of over 35% in size. Also: potency is read from the fitted curve at half-maximal effect.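 As to viability: 100% = DMSO wells and 0% = empty wells on each plate.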 The conditions noted are these: Potency: P12-Ichikawa viability. In outline:
as §1

Test [5] is described as follows: Quantitative highthroughput screen to assess conditional lethalithy of P12 Ichikawa cells grown in RPMI1640 with untreated serum (RPMI+s) (AID 1963881). Also: nearly all actives have a fitted effect of over 35% in size. Also: potency is read from the fitted curve at half-maximal effect.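 As to viability: series mostly up to about 46 µM; 100% = DMSO wells and 0% = empty wells without cells.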 The conditions noted are these: Potency: viability. In a few lines:
as §1

A short description of test [6]: Quantitative highthroughput screen to assess conditional lethalithy of SEM cells grown in Human Plasma-Like Medium with dialyzed fetal bovine serum (HPLM+ds) (AID 1963882). Also: nearly all actives have a fitted effect of over 35% in size. Also: potency is read from the fitted curve at half-maximal effect. As to viability: series mostly up to about 46 µM. In outline: as §1
Test [7] is described as follows: Quantitative highthroughput screen to assess conditional lethalithy of SEM cells grown in RPMI1640 with unreated serum (RPMI+s) (AID 1963883). Also: nearly all actives have a fitted effect of over 35% in size. Also: potency is read from the fitted curve at half-maximal effect.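 As to viability: 100% = DMSO wells and 0% = empty wells without cells.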 In outline: as §1
Test [8] is described as follows: Cellular viability qHTS for adrenocortical cancer (ACC) cell line SW-13 (AID 1963989).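 Also: cells grown in serum-free medium with ITS supplement; % is scaled to controls: 0 for no effect and ±100 for the full control effect; nearly all actives have a fitted effect of over 65% in size.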 The conditions noted are these: SW-13 ACC cells viability, CellTiter-Glo, 48 h; activity (max response): active compounds read low. In a few lines:
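Luminescent ATP read-out (CellTiter-Glo, 20 min at room temperature) measured metabolically competent SW-13 cells after 48 h compound treatment. Final concentrations spanned up to 46 uM; bortezomib served as positive control.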
On the technique in general: In qHTS, concentration-response curves come from the screen itself.

Test [9] in a line: Cellular viability qHTS for adrenocortical cancer (ACC) cell line NCI-H295R (AID 1963990).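 Also: 0% = DMSO only wells and -100% = full killing with cytotoxic reference compound; nearly all actives have a fitted effect of over 60% in size.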 In outline: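 IC50 and maximal efficacy derive from four-parameter logistic modelling of titration curves, with reads scaled between DMSO-only wells (0%) and doxorubicin hydrochloride (100% inhibition). Compounds spanned up to 46 uM over 48 h.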
Test [10] in a line: Quantitative highthroughput screen to assess conditional lethalithy of P12 Ichikawa cells grown in Human Plasma-Like Medium with dialyzed fetal bovine serum (HPLM+ds) (AID 1963879). Also: nearly all actives have a fitted effect of over 35% in size. Also: potency is read from the fitted curve at half-maximal effect. As to viability: series mostly up to about 46 µM. The conditions noted are these: Potency: viability. In outline: as §1
Test [11] is described as follows: Quantitative highthroughput screen to assess conditional lethalithy of SEM cells grown in RPMI1640 with dialyzed fetal bovine serum (RPMI+ds) (AID 1963884). Also: nearly all actives have a fitted effect of over 35% in size. Also: potency is read from the fitted curve at half-maximal effect.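 As to viability: series mostly up to about 46 µM; 100% = DMSO control wells and 0% = empty wells without cells.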 In a few lines:
as §1

In the case of `COc1cccc2c1C(=O)c1c(O)c3c(c(O)c1C2=O)C[C@@](O)(C(C)=O)C[C@H]3O[C@H]1C[C@H](N)[C@H](O)[C@H](C)O1`, the Potency is 264 nM (active) in test [1]; 235 nM (active) in test [2]; 264 nM (active) in [3]; 209 nM (active) in test [4]; 209 nM (active) in test [5]; 83.3 nM (active) in [6]. In [7], the Potency was 46.9 nM (active).
On to `NC(=O)c1nnn(Cc2cc(Cl)c(C(=O)c3ccc(Cl)cc3)c(Cl)c2)c1N`, for which the Potency entry in test [1], in test [2], in [3] and in [6] was “inactive” throughout.
With `CN(N=O)C(=O)N[C@H]1C(O)OC(CO)[C@@H](O)[C@H]1O` (some centres not stated), the Potency result in test [1], in test [2], in test [3], in test [4] and in [5] was “inactive” throughout.
Turning to `Cc1ccc(C2=Nc3ccc(Cl)cc3OC2)cc1`, the Potency entry in test [1], in test [2], in test [3] and in test [9] was “inactive” throughout. For the same compound, in [5], the Potency is 20900 nM (active). Also, in [8], the activity (max response) was -18.7%.
For the compound `CC(=O)OCC(=O)[C@@]12N=C(C)O[C@H]1C[C@H]1[C@@H]3CCC4=CC(=O)C=C[C@]4(C)[C@@H]3[C@@H](O)C[C@@]12C`, the Potency entry in test [1], in test [2] and in test [3] was “inactive” each time. Further, the Potency is 4180 nM (active) in test [10] and 20900 nM (active) in test [11].
In the case of `CC1(C)OC2CC3C4CC(F)C5=CC(=O)C=CC5(C)C4C(O)CC3(C)[C@]2(C(=O)CO)O1` (some centres not stated), the Potency entry in test [1], in test [2] and in [3] was “inactive” each time. In test [6], the Potency is 2350 nM (active).
Regarding `C[C@]12CCC(=O)C=C1CC[C@@H]1[C@H]2[C@@H](O)C[C@@]2(C)[C@H]1CC[C@]2(O)C(=O)CO`, the Potency entry in test [1], in test [2], in test [3] and in test [6] was “inactive” each time.
For the compound `CC(=O)[C@]1(O)Cc2c(O)c3c(c(O)c2[C@@H](O[C@H]2C[C@H](N)[C@@H](O)[C@H](C)O2)C1)C(=O)c1ccccc1C3=O`, the Potency is 2960 nM (active) in test [1]; 3720 nM (active) in test [2]; 2960 nM (active) in test [3]; 1480 nM (active) in test [4]; 1480 nM (active) in test [5]; 833 nM (active) in test [7]. The Potency in [11] is 1050 nM (active).
As for `CCCCCCCCCCCCCCCC(=O)OC[C@@H](NC(=O)C(Cl)Cl)[C@H](O)c1ccc([N+](=O)[O-])cc1`, the Potency entry in test [1], in [2], in test [3], in test [4], in [5] and in [6] was “inactive” throughout. Also, the Potency result in test [7] and in test [11] was “inactive” throughout.
As for `O=C(N[C@H](CO)[C@H](O)c1ccc([N+](=O)[O-])cc1)C(Cl)Cl`, the Potency entry in [1], in test [2], in [3], in test [6], in test [7] and in [11] was “inactive” each time. The Potency entry in test [9] is “inactive”. Also, the Potency in test [5] is 20900 nM (active).
Turning to `Cc1cc(Nc2cc(N3CCN(C)CC3)nc(C=Cc3ccccc3)n2)n[nH]1`, the Potency in [1] was 3030 nM (active); in test [2] it was 3400 nM (active); in test [3], 3030 nM (active); in test [4], 2700 nM (active); in test [5], 3030 nM (active); in test [6], 540 nM (active). The Potency in [7] was 540 nM (active); in test [11] it was 429 nM (active).
Take `CC#CCn1c(N2CCC[C@@H](N)C2)nc2c1c(=O)n(Cc1nc(C)c3ccccc3n1)c(=O)n2C`: the Potency result in [1], in [2], in [3], in [4], in [5] and in test [6] was “inactive” throughout. The Potency result in test [7] and in [9] was “inactive” throughout. In test [8], the activity (max response) is 0.332%.
Regarding `CC(C)(C)COc1ccc(-n2cc(C(=O)O)cn2)cc1C#N`, the Potency result in test [1], in test [2], in test [3], in test [4], in test [5] and in test [6] was “inactive” each time. In addition, the Potency result in test [7] and in [11] was “inactive” each time. Further, the activity (max response) in [8] was 0.955%.
Regarding `CN[C@H](CC(C)C)C(=O)N[C@H]1C(=O)N[C@@H](CC(N)=O)C(=O)N[C@@H]2C(=O)N[C@H]3C(=O)N[C@H](C(=O)N[C@H](C(=O)O)c4cc(O)cc(O)c4-c4cc3ccc4O)[C@H](O)c3ccc(c(Cl)c3)Oc3cc2cc(c3O[C@@H]2O[C@H](CO)[C@@H](O)[C@H](O)[C@@H]2O[C@H]2C[C@](C)(N)[C@H](O)[C@H](C)O2)Oc2ccc(cc2Cl)[C@H]1O`, the Potency result in test [1], in test [2], in test [3], in test [10], in test [6] and in [11] was “inactive” in each case.
For `CC(CCc1ccc(O)cc1)NCCc1ccc(O)c(O)c1` (configuration not stated), the Potency entry in [1], in test [2], in [3] and in [9] was “inactive” in each case. Further, the Potency in test [6], in test [7] and in [11] was 20900 nM (active) throughout. For the same compound, the activity (max response) in [8] was -9.68%.
Take `O=C(O)[C@H]1O[C@H](Oc2cc3oc(-c4ccccc4)cc(=O)c3c(O)c2O)[C@H](O)[C@@H](O)[C@H]1O`: the Potency result in test [1], in test [2], in test [3] and in test [10] was “inactive” throughout. The Potency in test [6] and in test [7] was 18700 nM (active) in each case.
For `O=C(O)[C@H](CC(=O)N1C[C@@H]2CCCC[C@H]2C1)Cc1ccccc1`, the Potency entry in test [1], in test [2], in test [3], in [4], in test [5] and in test [6] was “inactive” in each case. Besides, the Potency entry in test [7] and in test [11] was “inactive” in each case.
For the compound `CC(C)CN(C[C@@H](O)[C@H](Cc1ccccc1)NC(=O)O[C@H]1CO[C@H]2OCC[C@H]21)S(=O)(=O)c1ccc(N)cc1`, the Potency result in [1], in [2] and in test [3] was “inactive” each time. In addition, the Potency in test [6] was 3720 nM (active).
As to `O=C1c2c(O)cc(O)cc2O[C@H](c2cc(O)c(O)c(O)c2)[C@H]1O`, the Potency result in test [1], in [2], in test [3] and in test [5] was “inactive” in each case. The results for the Potency in test [6] and in test [11] were 3720 nM (active) and 5260 nM (active), respectively.
